Test systems include NCI-H23 lung; NCI-H226 lung; NCI-H322M lung; HOP-62 NSCLC; NCI-H460 lung; HOP-92 NSCLC; NCI-H522 lung; A549/ATCC NSCLC; 786-0 renal; COLO 205 colon; DU-145 prostate; K-562 leukemia; MALME-3M melanoma; MDA-MB-231 breast; RXF 393 renal; SF-268 CNS; SF-295 CNS; SF-539 CNS; UACC-257 melanoma; M14 melanoma.
Common to all, as to assay: NCI-60 one-dose screen, 48 h (100 = growth as untreated, 0 = no growth, -100 = all killed)
Holding throughout (conditions): 10 µM unless noted

Structures are written as SMILES. The panel holds about 83,000 compounds, 20% with a hit somewhere; the sample as a whole holds those more often.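 The endpoint reported here, percent growth, reads 100 for growth as untreated, 0 for no net growth and -100 for all cells dead.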 Unmarked numbers belong to inactive results. Active and inactive are the calls of the source. The calls were made as follows: active = growth percent below 10; inactive = the rest.

As for `CCOC(=O)c1c(C)c2c(n1C)CSc1cc(S(=O)(=O)c3ccccc3)c(=O)[nH]c1-2`, the growth was 21.7% [100 µM] in the experiment with NCI-H23 lung; 24.3% [100 µM] with NCI-H226 lung; 28.1% [100 µM] with NCI-H322M lung; 57.5% [100 µM] with HOP-62 NSCLC; 9.02% [100 µM] (active) with NCI-H460 lung; 8.76% [100 µM] (active) in the experiment on HOP-92 NSCLC. Moreover, the growth was 32% [100 µM] with NCI-H522 lung; 32.1% [100 µM] with A549/ATCC NSCLC; 31.4% [100 µM] in the experiment on 786-0 renal; -27.7% [100 µM] (active) in the experiment on COLO 205 colon; 25.8% [100 µM] in the experiment with DU-145 prostate; 31% [100 µM] in the experiment with K-562 leukemia. Moreover, the growth in the experiment on MALME-3M melanoma is 73.2% [100 µM]; in the experiment on MDA-MB-231 breast it was 31.1% [100 µM]; in the experiment with RXF 393 renal, 44.3% [100 µM]; with SF-268 CNS, 40.5% [100 µM]; with SF-295 CNS it was 27.2% [100 µM]; with SF-539 CNS, 28.9% [100 µM]. Also, the figures for the growth in the experiment with UACC-257 melanoma and in the experiment on M14 melanoma were 41.9% [100 µM] and 23.7% [100 µM], respectively.
Take `COc1cc(OC)cc(C2C(C#N)=C(N)Oc3c2ccc2ccc(O)cc32)c1` (stereo not given): the growth with NCI-H23 lung is 14.9%; with NCI-H226 lung, 38.2%; in the experiment on NCI-H322M lung, 30.9%; with HOP-62 NSCLC, 23.3%; in the experiment with NCI-H460 lung, 3.85% (active); with HOP-92 NSCLC it was 13.4%. The growth in the experiment on NCI-H522 lung is 1.5% (active); in the experiment with A549/ATCC NSCLC, 6.38% (active); in the experiment on 786-0 renal it was 12.7%; in the experiment with COLO 205 colon it was -42% (active); in the experiment with DU-145 prostate it was 10.9%; with K-562 leukemia, 6.22% (active). The growth in the experiment on MALME-3M melanoma was 39.3%; with MDA-MB-231 breast it was 10.9%; in the experiment on RXF 393 renal it was 24.1%; in the experiment on SF-268 CNS, 15.9%; in the experiment on SF-295 CNS, 22.9%; in the experiment on SF-539 CNS, -9% (active). Besides, the results for the growth in the experiment with UACC-257 melanoma and with M14 melanoma were 69.4% and 5.6% (active), respectively.
`CCOC(=O)CSc1nc2sc3c(c2c(=O)n1-c1ccc([N+](=O)[O-])cc1)CCCCC3`: the growth in the experiment on NCI-H23 lung is 74.5%; in the experiment with NCI-H226 lung, 98.8%; in the experiment with NCI-H322M lung, 77.2%; with HOP-62 NSCLC, 47.7%; in the experiment on NCI-H460 lung, 48.1%; with HOP-92 NSCLC, 80.3%. In addition, the growth was 68.8% with NCI-H522 lung; 66.1% in the experiment with A549/ATCC NSCLC; 71.3% with 786-0 renal; 82.8% in the experiment with COLO 205 colon; 63.5% in the experiment on DU-145 prostate; 75.2% in the experiment on K-562 leukemia. Also, the growth in the experiment on MALME-3M melanoma is 77.7%; in the experiment on MDA-MB-231 breast it was 50.4%; in the experiment with RXF 393 renal, 76.8%; in the experiment with SF-268 CNS it was 71.2%; in the experiment on SF-295 CNS it was 59.3%; in the experiment with SF-539 CNS, 58.3%. Also, the growth was 89% in the experiment on UACC-257 melanoma and 75.3% in the experiment on M14 melanoma.
For the compound `Cc1ccc(-c2nc(C#N)c(S(=O)(=O)NCCO)o2)cc1`, the growth in the experiment with NCI-H23 lung is 82.3%; in the experiment on NCI-H226 lung, 86.6%; in the experiment on NCI-H322M lung, 92%; with HOP-62 NSCLC, 90.4%; in the experiment on NCI-H460 lung, 88.6%; in the experiment on HOP-92 NSCLC, 66.1%. Besides, the growth with NCI-H522 lung was -4.75% (active); in the experiment on A549/ATCC NSCLC, 90%; in the experiment on 786-0 renal, 61.3%; with COLO 205 colon, 43.1%; in the experiment on DU-145 prostate, 90%; in the experiment with K-562 leukemia, 29.8%. Further, the growth was 75.5% in the experiment on MALME-3M melanoma; 75.6% in the experiment with MDA-MB-231 breast; 56.6% in the experiment with RXF 393 renal; 87.4% in the experiment with SF-268 CNS; 101% in the experiment on SF-295 CNS; 46.6% with SF-539 CNS. Moreover, the growth in the experiment with UACC-257 melanoma was 71.4%; in the experiment on M14 melanoma, 32.5%.
`Cc1ccc(O)c(NC(=O)c2ccc(CNc3ccnc(C(F)(F)F)c3)cc2)c1`: the growth with NCI-H23 lung is 81.1%; in the experiment with NCI-H226 lung it was 74%; with NCI-H322M lung it was 65.3%; in the experiment with HOP-62 NSCLC, 56%; with NCI-H460 lung, 18.8%; in the experiment with HOP-92 NSCLC, 92.1%. Also, the growth was 67.6% in the experiment with NCI-H522 lung; 53% in the experiment on A549/ATCC NSCLC; 48.8% with 786-0 renal; 152% with COLO 205 colon; 107% in the experiment with DU-145 prostate; 24.2% in the experiment on K-562 leukemia. Also, the growth in the experiment with MALME-3M melanoma is 59.9%; in the experiment on MDA-MB-231 breast, 48.9%; in the experiment on RXF 393 renal, 92%; in the experiment on SF-268 CNS, 79.9%; in the experiment with SF-295 CNS it was 17.2%; with SF-539 CNS it was 35.1%. In addition, the growth in the experiment with UACC-257 melanoma was 71.3%; in the experiment on M14 melanoma, 49.2%.
Consider `CC/C=C1/C(=O)C=C[C@@H]1C/C=C\CCCC(=O)OC`, for which the growth was 74.8% with NCI-H23 lung; 88.1% in the experiment on NCI-H226 lung; 108% with NCI-H322M lung; 90.5% in the experiment with HOP-62 NSCLC; 97.9% in the experiment with NCI-H460 lung; 91.3% in the experiment with HOP-92 NSCLC. For the same compound, the growth was -38.3% (active) in the experiment on NCI-H522 lung; 90.2% with A549/ATCC NSCLC; 82.5% in the experiment on 786-0 renal; 97.3% in the experiment on COLO 205 colon; 77.1% with DU-145 prostate; 4.34% (active) in the experiment on K-562 leukemia. For the same compound, the growth in the experiment with MALME-3M melanoma was 56.3%; in the experiment with MDA-MB-231 breast, 28.7%; in the experiment with RXF 393 renal it was 103%; in the experiment with SF-268 CNS, 79.7%; in the experiment on SF-295 CNS, 88.7%; with SF-539 CNS, 108%. Further, the growth with UACC-257 melanoma is 73.1%; in the experiment on M14 melanoma it was 50.5%.
Regarding `CCN1C(=O)N(CC)C2C1NN=c1s/c(=C\c3ccccc3Br)c(=O)n12` (stereo not given), the growth was 27.1% with NCI-H23 lung; 56.7% in the experiment with NCI-H226 lung; 37.5% in the experiment with NCI-H322M lung; 40% in the experiment with HOP-62 NSCLC; 3.66% (active) in the experiment with NCI-H460 lung; 19.5% in the experiment on HOP-92 NSCLC. Moreover, the growth in the experiment on NCI-H522 lung was 0.628% (active); in the experiment on A549/ATCC NSCLC, 12.3%; in the experiment with 786-0 renal it was 17.4%; with COLO 205 colon it was 3.13% (active); in the experiment with DU-145 prostate, 10.5%; in the experiment with K-562 leukemia it was 13.1%. Further, the growth with MALME-3M melanoma was 42%; with MDA-MB-231 breast, 13.9%; in the experiment on RXF 393 renal it was 50.7%; in the experiment on SF-268 CNS, 43.9%; in the experiment with SF-295 CNS it was 9.97% (active); in the experiment with SF-539 CNS it was -16% (active). Besides, the growth with UACC-257 melanoma is 56%; in the experiment on M14 melanoma it was 8.22% (active).

For the origin of these results see PubChem BioAssay (NCI).
